Experimental findings from PubChem BioAssay AID1159580 (chemical genetic matrix, 2015) are described below.

Structures are written as SMILES. The campaign covered roughly 5,500 compounds. About 2,000 (36%) were called active. Not shown: some 18% with an inconclusive outcome. This is one part of the list. Values without a mark were called inactive. Cut-off read from the data, not from the text of the source: active = normalized growth mostly below about 0.91 (no sharp cut-off); inconclusive = no clear call, values can overlap the other calls; inactive = mostly above about 0.92.

A short description of this assay: chemical genetic growth profiling, strain panel (AID 1159580).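 Note: tested at 20 µM; growth read once vehicle control cultures reached saturation at 30 °C; 1 = growth at the plate median or of vehicle wells; lower values mean less growth of the strain.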 To be noted: S. cerevisiae deletion strains, growth OD.
[1] abbreviates: locus YAL040C, strain CLN3, stronger effect = lower value.
Where [2] appears, read: locus YCL061C, strain MRC1 (second series), stronger effect = lower value.
[3] abbreviates: locus YDR363W, strain ESC2, stronger effect = lower value.
Setting [4] is: locus YER002W, strain NOP16, stronger effect = lower value.
Setting [5] is: locus YMR263W, strain SAP30, stronger effect = lower value.
Setting [6] is: locus YNL175C, strain NOP13, stronger effect = lower value.
Setting [7] is: locus YNL197C, strain WHI3, stronger effect = lower value.
Where [8] appears, read: locus YNL224C, strain SQS1, stronger effect = lower value.
Setting [9] is: locus YNL322C, strain KRE1, stronger effect = lower value.
Where [10] appears, read: locus YOR083W, strain WHI5 (second series), stronger effect = lower value.

Consider `COc1cccc(-c2cc(=O)c3ccccc3o2)c1N`, for which the normalized growth is 0.905 under setting [1]; 1 under setting [2]; 1.04 under setting [3]; 1.02 under setting [4]; 0.992 (locus YJR075W, strain HOC1, stronger effect = lower value); 0.997 under setting [5]. The normalized growth is 0.992 (locus YMR307W, strain GAS1, stronger effect = lower value); 0.922 under setting [6]; 0.937 under setting [7]; 0.907 (active) under setting [8]; 1.01 under setting [9]; 0.807 (active) under setting [10]. Moreover, the normalized growth (locus YPL055C, strain LGE1, stronger effect = lower value) is 1.01.

Take `O=c1cc(N2CCOCC2)oc2c(-c3ccccc3)cccc12`: the normalized growth reads like this: (locus YAL013W, strain DEP1, stronger effect = lower value) 1.03; under setting [1], 0.996; under setting [2], 1.01; (locus YDR150W, strain NUM1, stronger effect = lower value) 0.992; under setting [3], 0.995; under setting [4], 1. Further, the normalized growth was 0.992 under setting [5]; 0.996 under setting [6]; 0.991 under setting [7]; 0.999 under setting [8]; 1.01 under setting [9]; 0.986 under setting [10]. For the same compound, the normalized growth (locus YPL241C, strain CIN2, stronger effect = lower value) is 0.998.
